In PubChem BioAssay (NCATS):
“And” between values parts separate entries of the source, which are not always exact repeats. Equal entries are not always repeated. Records with an inconclusive call do not appear. A call without a number means that no potency is given here. Unmarked numbers belong to inactive results. The source made the active and inactive calls. Calls come from the whole dose curve; as a rule, active = well fitted inhibition curve with a large enough effect; inconclusive = small, poorly fitted or top-dose-only effect; inactive = flat fitted curve, though single readings scatter.

Key:
GB4 = experiment: qHTS profiling for inhibitors of Plasmodium falciparum proliferation (AID 504749); note: potency is the fitted concentration of half-maximal effect; details: P. falciparum in erythrocytes, SYBR Green DNA, 72 h; series mostly up to 28.7 µM
Outline: (§1)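 SYBR Green fluorescence (ex 485 nm, em 535 nm) reports parasite DNA after 72 h compound exposure of infected red cells at 0.3% parasitemia, 2.5% hematocrit; signal normalized to 0.29 uM artemisinin and vehicle wells.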

HB3 = experiment: as above; details: P. falciparum in erythrocytes, SYBR Green DNA, 72 h; series mostly up to 28.7 µM
Outline: as §1

ICS = experiment: as above; details: P. falciparum in erythrocytes, SYBR Green DNA, 72 h; series mostly up to 28.7 µM
Outline: as §1

JCK = experiment: as above; details: P. falciparum in erythrocytes, SYBR Green DNA, 72 h; series mostly up to 28.7 µM
Outline: as §1

N140 = experiment: as above; details: P. falciparum in erythrocytes, SYBR Green DNA, 72 h; series mostly up to 28.7 µM
Outline: as §1

P93_24 = experiment: as above; details: P. falciparum in erythrocytes, SYBR Green DNA, 72 h; series mostly up to 28.7 µM
Outline: as §1

P94_40 = experiment: as above; details: P. falciparum in erythrocytes, SYBR Green DNA, 72 h; series mostly up to 28.7 µM
Outline: as §1

PAD = experiment: as above; details: P. falciparum in erythrocytes, SYBR Green DNA, 72 h; series mostly up to 28.7 µM
Outline: as §1

PC15 = experiment: as above; details: P. falciparum in erythrocytes, SYBR Green DNA, 72 h; series mostly up to 28.7 µM
Outline: as §1

PC26 = experiment: as above; details: P. falciparum in erythrocytes, SYBR Green DNA, 72 h; series mostly up to 28.7 µM
Outline: as §1

PC49 = experiment: as above; details: P. falciparum in erythrocytes, SYBR Green DNA, 72 h; series mostly up to 28.7 µM
Outline: as §1

SC27B = experiment: as above; details: P. falciparum in erythrocytes, SYBR Green DNA, 72 h; series mostly up to 28.7 µM
Outline: as §1

TAB109 = experiment: as above; details: P. falciparum in erythrocytes, SYBR Green DNA, 72 h; series mostly up to 28.7 µM
Outline: as §1

TAB113 = experiment: as above; details: P. falciparum in erythrocytes, SYBR Green DNA, 72 h; series mostly up to 28.7 µM
Outline: as §1

TAB165 = experiment: as above; details: P. falciparum in erythrocytes, SYBR Green DNA, 72 h; series mostly up to 28.7 µM
Outline: as §1

W2 = experiment: as above; details: P. falciparum in erythrocytes, SYBR Green DNA, 72 h; series mostly up to 28.7 µM
Outline: as §1

CRL-7250 = normal cell line; experiment: Cytotoxic Profiling of Annotated Libraries Using Quantitative High-Throughput Screening (AID 1296008); details: Five cell lines viability, CellTiter-Glo ATP luminescence, 48-72 h; max response: active compounds read low
Outline: (§2)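 Cells exposed to compounds for 48 or 72 hr at 37 degrees Celsius. Viability read as ATP-coupled luminescence with CellTiter-Glo after 10 min at room temperature.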

HEK293 = experiment: as above; details: Five cell lines viability, CellTiter-Glo ATP luminescence, 48-72 h; max response: active compounds read low
Outline: as §2

HaCat = experiment: as above; details: Five cell lines viability, CellTiter-Glo ATP luminescence, 48-72 h; max response: active compounds read low
Outline: as §2

KB-3-1 = experiment: as above; details: Five cell lines viability, CellTiter-Glo ATP luminescence, 48-72 h; max response: active compounds read low
Outline: as §2
Note: nearly all actives have a fitted effect of over 60% in size.

CCn1cc(C(=O)O)c(=O)c2cnc(N3CCCC3)nc21
Potency (GB4): inactive
Potency (HB3): inactive
Potency (ICS): inactive
Potency (JCK): inactive
Potency (N140): inactive
Potency (P93_24): inactive
Potency (P94_40): inactive
Potency (PAD): inactive
Potency (PC15): inactive
Potency (PC26): inactive
Potency (PC49): inactive
Potency (SC27B): inactive
Potency (TAB109): inactive
Potency (TAB113): inactive
Potency (TAB165): inactive
Potency (W2): inactive
max response (CRL-7250): 4.85%
max response (HEK293): 1.04%
max response (HaCat): -10.2%
max response (KB-3-1): 8.93%

N[C@H](Cc1c[nH]c2ccccc12)C(=O)O
Potency (GB4): inactive
Potency (HB3): inactive
Potency (ICS): inactive
Potency (JCK): inactive
Potency (N140): inactive
Potency (P93_24): inactive
Potency (P94_40): inactive
Potency (PAD): inactive
Potency (PC15): inactive
Potency (PC26): inactive
Potency (PC49): inactive
Potency (SC27B): inactive
Potency (TAB109): inactive
Potency (TAB113): inactive
Potency (TAB165): inactive
Potency (W2): inactive
max response (CRL-7250): -25%
outcome (HEK293): inactive
outcome (HaCat): inactive
max response (KB-3-1): 5.87%

CC(O)(P(=O)(O)O)P(=O)(O)O
Potency (HB3): inactive
Potency (ICS): inactive
Potency (JCK): inactive
Potency (N140): inactive
Potency (P93_24): inactive
Potency (P94_40): inactive
Potency (PAD): inactive
Potency (PC15): inactive
Potency (PC26): inactive
Potency (PC49): inactive
Potency (SC27B): inactive
Potency (TAB109): inactive
Potency (TAB113): inactive
Potency (TAB165): inactive
Potency (W2): inactive
max response (CRL-7250): 0.923%
outcome (HEK293): inactive
outcome (HaCat): inactive
max response (KB-3-1): 0.618%

CCCN1CCCC[C@H]1C(=O)Nc1c(C)cccc1C
Potency (GB4): 15.1 µM (active)
Potency (HB3): inactive
Potency (ICS): inactive
Potency (JCK): inactive
Potency (N140): inactive
Potency (P93_24): inactive
Potency (P94_40): inactive
Potency (PAD): inactive
Potency (PC15): inactive
Potency (PC26): inactive
Potency (PC49): inactive
Potency (SC27B): inactive
Potency (TAB109): inactive
Potency (TAB113): inactive
Potency (TAB165): inactive
Potency (W2): 4.78 µM (active)
max response (CRL-7250): -6.22%
max response (HEK293): -0.54%
outcome (HaCat): inactive
max response (KB-3-1): -10%

O=C1c2ccccc2C(=O)C1c1ccccc1
Potency (GB4): inactive
Potency (HB3): inactive
Potency (ICS): inactive
Potency (JCK): inactive
Potency (N140): inactive
Potency (P93_24): inactive
Potency (P94_40): inactive
Potency (PAD): inactive
Potency (PC15): inactive
Potency (PC26): inactive
Potency (PC49): inactive
Potency (SC27B): inactive
Potency (TAB109): inactive
Potency (TAB113): inactive
Potency (TAB165): inactive
Potency (W2): inactive
max response (CRL-7250): -3.39%
outcome (HEK293): inactive
outcome (HaCat): inactive
max response (KB-3-1): -18.6%

Cc1ccc(C(=O)C(C)CN2CCCCC2)cc1 (stereo not given)
Potency (GB4): 13.5 µM (active)
Potency (ICS): 3.98 µM (active)
Potency (JCK): inactive
Potency (PC49): inactive
Potency (SC27B): inactive
Potency (W2): 6.01 µM (active)
max response (CRL-7250): -2.76% and -2.03%
max response (HEK293): 0.201%
outcome (HaCat): inactive; activator
max response (KB-3-1): 7.56% and -13.6% and 2.39%

CCC(C(=O)OCCN(CC)CC)c1ccccc1 (stereo not given)
Potency (HB3): inactive
Potency (ICS): inactive
Potency (JCK): inactive
Potency (N140): inactive
Potency (P93_24): inactive
Potency (P94_40): inactive
Potency (PAD): inactive
Potency (PC15): inactive
Potency (PC26): inactive
Potency (PC49): inactive
Potency (SC27B): inactive
Potency (TAB109): inactive
Potency (TAB113): inactive
Potency (TAB165): inactive
Potency (W2): 15.1 µM (active)
outcome (CRL-7250): inactive
max response (HEK293): 3.62%
outcome (HaCat): inactive
max response (KB-3-1): -12.7%

Cc1cc(=O)n(-c2ccccc2)n1C
Potency (GB4): inactive
Potency (HB3): inactive
Potency (ICS): inactive
Potency (JCK): inactive
Potency (N140): inactive
Potency (P93_24): inactive
Potency (P94_40): inactive
Potency (PAD): inactive
Potency (PC15): inactive
Potency (PC26): inactive
Potency (PC49): inactive
Potency (SC27B): inactive
Potency (TAB109): inactive
Potency (TAB113): inactive
Potency (TAB165): inactive
Potency (W2): inactive
max response (CRL-7250): 2.86%
max response (HEK293): -47.4%
max response (HaCat): -15.6%
max response (KB-3-1): 3.76%

CN(C)CCOc1ccccc1Cc1ccccc1
Potency (HB3): inactive
Potency (N140): 4.47 µM (active)
Potency (PC49): 2.51 µM (active)
Potency (TAB109): 3.16 µM (active)
Potency (W2): 0.0536 µM (active)
outcome (CRL-7250): inactive
max response (HEK293): -12.7%
outcome (HaCat): inactive
max response (KB-3-1): -14.6%

COc1cc(OC)cc(OC)c1
Potency (GB4): inactive
Potency (HB3): inactive
Potency (ICS): inactive
Potency (JCK): inactive
Potency (N140): inactive
Potency (P93_24): inactive
Potency (P94_40): inactive
Potency (PAD): inactive
Potency (PC15): inactive
Potency (PC26): inactive
Potency (PC49): inactive
Potency (SC27B): inactive
Potency (TAB109): inactive
Potency (TAB113): inactive
Potency (TAB165): inactive
Potency (W2): inactive
max response (CRL-7250): -8.4%
max response (HEK293): 0.846%
max response (HaCat): 4.71%
max response (KB-3-1): -2.29%

OCc1ccccc1O
Potency (GB4): inactive
Potency (HB3): inactive
Potency (ICS): inactive
Potency (JCK): inactive
Potency (N140): inactive
Potency (P93_24): inactive
Potency (P94_40): inactive
Potency (PC15): inactive
Potency (PC26): inactive
Potency (PC49): inactive
Potency (SC27B): inactive
Potency (TAB109): inactive
Potency (TAB113): inactive
Potency (TAB165): inactive
max response (CRL-7250): 2.81%
outcome (HEK293): inactive
max response (HaCat): -18.5%
max response (KB-3-1): -3.85%
